From PubChem
This is a sample that favours compounds with a hit; in the whole collection about 7.4% have one here.
Rab9 promoter act: activators of Rab9 promoter; Huh7 Rab9 promoter-luciferase reporter, luminescence, 24 h; Potency, µM (series often up to 9.22 µM), without a hit: at the highest dose activation, negative = inhibition, most hits filed as activators; 320,000 tested, 2.8% active; also: % of control where 0% means no effect; nearly all actives have a fitted effect of over 60% in size
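Huh7 cells stably carrying Rab9 promoter–luciferase reporter, plated 1500 cells/well, compound added after 2 h and incubated 24 h at 37 °C; luciferase luminescence then read after 10 min with detection reagent.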
SMN2 splice enh: increases expression of the SMN2 splice variant; HEK293 SMN2-luciferase splicing reporter, luminescence, 30-36 h; Potency, µM (series often up to 46.1 µM), without a hit: at the top dose activity change, positive = activation, most hits filed as activators; 210,000 tested, 2.8% active; AID 1458; also: % of control where 0% means no effect; nearly all actives have a fitted effect of over 55% in size
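qHTS luciferase splicing reporter: luminescence rises when SMN2 exon 7 is included in transfected HEK293 cells. Compound exposure lasted 30-36 h at 37C, with 4.5 mM final sodium butyrate as control, followed by a ONE-Glo read.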
NPC1 promoter act: activators of NPC1 promoter; Huh7 NPC1 promoter luciferase reporter, 24 h; AID 485313; 320,000 tested, 2.4% active; Potency, µM (highest dose often 9.22 µM), inactives show at the top dose activation, actives largely listed as activators; also: % of control where 0% means no effect; nearly all actives have a fitted effect of over 60% in size
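Cells: Huh7 expressing luciferase under the NPC1 promoter, 1500/well. Seeded 2 h, compound added, incubated 24 h at 37 °C. Luciferase reagent, 10 min ambient, then luminescence.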
FLuc modulator: counter-screen for miR-21 project: firefly luciferase inhibitors or activators; P08659; purified FLuc, Km substrates, luminescence inhibition; Potency, µM (series often up to 57.5 µM), without a hit: top-dose activity change, negative = inhibition, hits mostly inhibitors; 360,000 tested, 6.9% active;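 also: plate controls were vehicle for no effect and reference inhibitor for full effect; nearly all actives have a fitted effect of over 55% in size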
Target sequence (P08659 whole entry, looked up): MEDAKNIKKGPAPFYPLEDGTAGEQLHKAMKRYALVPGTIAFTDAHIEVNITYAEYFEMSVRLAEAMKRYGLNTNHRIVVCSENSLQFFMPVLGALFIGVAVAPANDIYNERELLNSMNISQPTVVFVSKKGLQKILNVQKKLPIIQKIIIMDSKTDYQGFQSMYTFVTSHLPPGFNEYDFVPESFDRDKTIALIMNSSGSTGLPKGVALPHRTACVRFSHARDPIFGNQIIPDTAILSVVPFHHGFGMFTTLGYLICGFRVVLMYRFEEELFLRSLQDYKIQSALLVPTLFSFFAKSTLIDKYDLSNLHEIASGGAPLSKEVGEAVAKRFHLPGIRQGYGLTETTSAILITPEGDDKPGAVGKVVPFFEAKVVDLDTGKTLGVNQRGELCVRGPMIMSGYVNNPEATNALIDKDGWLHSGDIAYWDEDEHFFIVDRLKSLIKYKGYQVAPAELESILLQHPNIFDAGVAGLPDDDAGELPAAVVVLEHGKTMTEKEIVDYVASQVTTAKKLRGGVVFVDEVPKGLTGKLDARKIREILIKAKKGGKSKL
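Purified P. pyralis luciferase (10nM final) with 10uM D-luciferin and 10uM ATP (Km levels) in 50mM Tris acetate pH 7.5, 10mM Mg acetate, 0.01% Tween-20, 0.05% BSA; qHTS 6-point titration, ~60 µM downward; luminescence read.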
ELG1 genotoxic: genotoxicity induction in ELG1-luciferase HEK293T cells; HEK293T ELG1-luciferase reporter, luminescence, 16 h; Potency, µM (doses to about 46 µM), inactives show at the highest dose activity change, positive = activation, usual class: activators; 330,000 tested, 1.3% active; AID 504466; also: % of control where 0% means no effect; nearly all actives have a fitted effect of over 60% in size
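ELG1-luciferase HEK293T cells, 2,000/well; compound pinned in; 16 hr, 37 °C, 5% CO2; ONE-Glo, 30 min RT; luminescence on CCD imager.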
The depositor's hits bear a star; ? = inconclusive; . = no result shown; [ ] = another dose, or the depositor's remark. Calls follow the shape of the dose curve; as a rule, active = well fitted curve in the direction sought with a large enough effect; inconclusive = small, poorly fitted or top-dose-only effect, or another doubt; inactive = no such curve, though single readings can be large; an effect the other way counts as inactive or inconclusive. Potency is read from the fitted curve at half-maximal effect.

SMILES	Rab9 promoter act	SMN2 splice enh	NPC1 promoter act	FLuc modulator	ELG1 genotoxic
CC(NC(=O)Nc1ccc(Cl)cc1)c1ccc2c(c1)OCO2 (stereo unspecified)	4%	.	-4%	-1%	-5%
O=C(CSc1ccccn1)N1CCc2ccccc21	1.1µM*	11µM*	2.5µM*	11µM*	?
COc1c(C)cccc1C(=O)Nc1ccc(-c2nc3ccccc3s2)c(Cl)c1	.	13%	.	-7%	.
CN(Cc1ccccc1)C(=O)CN1CCN(C(c2ccccc2)c2ccccc2)CC1	-1%	1%	-4%	5%	-9%
CCCOc1ccc(-c2nnn(CC(=O)N3CCC(C)CC3)n2)cc1	0%	-35%	1%	17µM*	2%
CCN(C(=O)COC(=O)c1ccc(C=O)cc1)c1c(N)n(Cc2ccccc2)c(=O)[nH]c1=O	-2%	.	?	1%	0%
CC(=Nc1cccc(C)c1)c1sc2ccccc2c1O	?	13µM*	20%	3µM*	9.2µM*
O=c1cc(-c2ccc(O)c(O)c2)oc2ccccc12	.	14µM*	.	.	.
Oc1ccc(C(c2nnnn2CCc2ccccc2)N2CCN(c3nc4ccccc4s3)CC2)cc1 (stereo unspecified)	-4%	.	1%	3%	-11%
O=C(CCNC(=O)N1CCn2c1nc1ccccc12)NCc1ccccc1Cl	-12%	.	1%	-18%	1%
Cc1ccnc(NC(=O)c2ccc(N3C(=O)CCC3=O)cc2)c1	?	8%	?	19µM*	16%
COc1cc2c(cc1OC)C(c1ccc(-c3ccccc3Cl)o1)=NCC2	-2%	-38%	17%	2.1µM*	11%
Cc1nn(-c2ccccc2)c2sc(C(=O)Nc3ccc(Cl)cc3Cl)cc12	.	-6%	.	-7%	.
O=C(O)C1CC(=O)N(c2ccc(OCc3ccc(Cl)cc3Cl)cc2)C1 (stereo unspecified)	-5%	10%	-2%	17µM*	2%
Nc1nnc(-c2cccc(F)c2)s1	-3%	.	3%	-19%	7%
Cc1ccc(-n2nc3ccc(NC(=O)c4ccc5c(c4)OCO5)cc3n2)cc1	7%	-13%	0%	-1%	1%
COC(=O)c1ccccc1NC(=O)c1noc2c1CCCC2	5%	11%	7%	17µM*	8%
O=C(Nc1ccc(-n2ccc(C(F)(F)F)n2)cc1)Nc1cccc(Cl)c1	26%	.	19%	11µM*	-1%
O=C(CN1C(=O)NC(c2ccc(F)cc2)C1=O)Nc1ccc2c(c1)OCCO2 (stereo unspecified)	12%	.	-2%	5%	6%
CCCCCn1nc(C(=O)N2CCc3ccccc32)c2ccccc2c1=O	-6%	.	-4%	0%	-1%
CCc1noc(C)c1C(=O)Nc1cc(S(=O)(=O)N2CCOCC2)ccc1N1CCN(CC)CC1	-5%	.	0%	-2%	3%
O=C(Nc1ccc(Br)cc1F)c1cc(S(=O)(=O)NC2CCCCC2)ccc1F	.	.	.	1%	.
COc1ccc(NC(=O)Nc2cccc3c2O[C@H](CN(C)C(=O)NC(C)C)[C@@H](C)CN([C@H](C)CO)C3=O)cc1	.	.	.	.	5%
Cc1cc(NC(=O)c2cccc(S(=O)(=O)Nc3cccc(C(=O)O)c3)c2)no1	2%	.	0%	2%	1%
Cc1cc(C)cc(OCCNC(=O)c2cc(S(=O)(=O)N3CCOCC3)ccc2F)c1	-2%	.	-2%	-2%	-5%
SMILES	Rab9 promoter act	SMN2 splice enh	NPC1 promoter act	FLuc modulator	ELG1 genotoxic
COc1cc(Cl)ccc1OCc1cc(C(=O)N(C)C2CCOC2)no1 (stereo unspecified)	27%	.	?	?	?
CC(C)C(=O)N1CCc2cc(-c3csc(N)n3)ccc21	3.5µM*	13µM*	?	13µM*	22%
COC(=O)C1=C(C(=O)OC)[C@@H]2N(C)c3ccccc3[C@@]23C[C@@H](C(=O)OC)N(S(=O)(=O)c2c(C)noc2C)C3=N1	.	-1%[9.22 µM]	.	.	.
CS(=O)(=O)N1CCc2cc(C(=O)Nc3cccc(F)c3)ccc21	.	11µM*	.	?	.
C=CCN=Cc1sc2ccc(OCC)cc2c1O	2.8µM*	.	3.2µM*	8.5µM*	?
Cc1ccc(NC(=S)Nc2ccccn2)c(C)c1	2.8µM*	.	?	8.5µM*	?
CCOc1ccc(Nc2ncnc3c2cnn3-c2ccc(F)cc2)cc1	.	.	.	6%	.
CC1CCC/C(=N\NC(=O)Nc2ccccc2)C1 (stereo unspecified)	1%	.	-1%	15µM*	6%
Cc1ccc(C(=O)Nc2ccc3c(c2)C(=O)N(CC2CCCO2)C3=O)cc1 (stereo unspecified)	2%	.	9%	4.8µM*	-10%
CC(C)Cc1nnc(NC(=O)c2ccc3c(c2)OCCO3)s1	0.63µM*	.	2µM*	1.9µM*	?
CN(C)S(=O)(=O)c1ccc(NC(=O)/C=C/c2ccccc2Cl)cc1	8%	9%	4%	21µM*	1%
O=C(Nc1cccc(C(=O)N2CCCCC2)c1)c1nsc2ccccc12	.	.	.	5.4µM*	.
CSCCC(NC(=O)c1ccc(C(C)(C)C)cc1)C(=O)OCC(=O)N1CCCC1=O (stereo unspecified)	-1%	.	-1%	21µM*	0%
c1ccc(Cn2c(SCc3nc4ccccc4s3)nnc2-c2ccco2)cc1	4%	-3%	11%	-13%	-1%
CCN(CC)c1ccc(/C=N/NC(=O)Cc2cccs2)cc1	-3%	-1%	12%	27µM*	3%
COc1ccc(Nc2nc3ccccc3c3nnc(C)n23)cc1Cl	.	0%	.	24µM*	.
O=C(CN1CCCCC1)Nc1nc(-c2ccccc2)cs1	22%	.	?	21µM*	?
Cc1ccc(Cl)cc1N1CCN(C(=O)c2ccc(NC(=O)c3nsc4ccccc34)cc2)CC1	.	.	.	6µM*	.
Cc1ccc(C(=O)Nc2cccc(-c3ccc(N4CCOCC4)nn3)c2)cc1	3.5µM*	.	2.5µM*	1.3µM*	1%
N#C/C(=C\c1ccccn1)c1ccccn1	?	.	29%	?	5%
Cc1ccc(/C=C/C(=O)OC(C)C(=O)NC2CCCCC2C)o1 (stereo unspecified)	-1%	.	1%	1%	14%
CCOc1ccc(NC(=O)c2ccc3c(SCC(=O)O)c4c(nc3c2)CCCC4)cc1	-3%	5%	0%	17µM*	1%
COc1ccccc1-c1coc2c(CN3CCOCC3)c(O)ccc2c1=O	-3%	.	-1%	-1%	3%
CCc1nn(CC(=O)NC2CC2)c(=O)c2cc3ccccc3n12	.	.	.	6%	.
Cc1ccnc(N/N=C/c2ccccc2)n1	1.3µM*	13µM*	2.5µM*	7.6µM*	?
COc1ccc(/C=C/C(=O)NC(=S)Nc2ccc(S(=O)(=O)Nc3cc(C)on3)cc2)cc1	-1%	.	-7%	15µM*	4%
CN1C(=O)CC(c2ccco2)Sc2ccccc21 (stereo unspecified)	-22%	?	-1%	-1%	?
